High-throughput results: PubChem BioAssay, Buhrlage Lab, Dana-Farber Cancer Institute and Novartis Institutes for BioMedical Research (Cambridge, Mass)
USP17 inh = inhibitors of human USP17 deubiquitinase. purified USP17, Ub-rhodamine cleavage fluorescence, 3 h. inhibition, % at 50 µM. 6.5% of 47,000 active
USP8 inh = inhibitors of human USP8 deubiquitinase. AID 1645853, 2021. inhibition, % at 20 µM. 4.2% of 47,000 active. purified USP8, Ub-rhodamine cleavage fluorescence, 30 min. Ubiquitin carboxyl-terminal hydrolase 8 (Homo sapiens), P40818
USP30 inh = inhibitors of human USP30 deubiquitinase | AID 1645860, 2021 | Ubiquitin carboxyl-terminal hydrolase 30 (Homo sapiens), Q70CQ3 | 5.3% of 47,000 active | purified USP30, Ub-rhodamine cleavage fluorescence | inhibition, % at 25 µM
UCHL1 block = inhibitors of human UCHL1 deubiquitinase; Ubiquitin carboxyl-terminal hydrolase isozyme L1 (Homo sapiens), P09936; purified UCHL1, Ub-rhodamine cleavage fluorescence; inhibition, % at 20 µM; 0.2% of 47,000 active; AID 1645859, 2021
USP10 block = inhibitors of human USP10 deubiquitinase; Ubiquitin carboxyl-terminal hydrolase 10 (Homo sapiens), Q14694; 1.1% of 47,000 active; inhibition, % at 20 µM; purified USP10, Ub-rhodamine fluorescence, 60 min; AID 1645856, 2021
USP7 inh = inhibitors of human USP7 deubiquitinase; Ubiquitin carboxyl-terminal hydrolase 7 (Homo sapiens), Q93009; purified USP7, Ub-rhodamine cleavage fluorescence; inhibition, % at 20 µM; 0.3% of 47,000 active
Numbers without * were called inactive; i = inactive; · = no result shown. A selection: hits, their analogues and other compounds. The true share with any hit is near 12%. No stated cut-off is given here; in the data, active means inhibition above about 30%; inactive means the rest.

SMILES	USP17 inh	USP8 inh	USP30 inh	UCHL1 block	USP10 block	USP7 inh
O=C(NCc1ccco1)c1ccc(Oc2cc(Cl)cc(Cl)c2)o1	37*	10	·	3	13	1
CC(C)(C)C(=O)[C@@H]1[C@@H](C(=O)c2ccc3c(c2)OCO3)[C@@]2(C(=O)Nc3ccccc32)[C@H]2c3ccccc3C=CN12	82*	93*	-67	21	16	-15
O=C(COc1ccccc1)NCc1csc(-c2ccccc2)n1	44*	3	31*	1	3	0
O=c1[nH]c(C2CCN(S(=O)(=O)c3ccc(S(=O)(=O)NC4CCCCC4)cc3)CC2)nc2c1nnn2Cc1cccc(F)c1	-15	-44	-72	-7	0	0
COc1ccc(-c2cnc3sc(NCC4CCOCC4)nn23)cn1	0	8	14	6	0	7
Cc1nc(C2CCN(S(C)(=O)=O)CC2)nc2c1CCC(=O)N2Cc1ccccc1F	-9	-10	8	-3	0	0
CCc1ccc(CN(C)C(=O)c2ccc(NS(=O)(=O)c3ccc(F)c(F)c3)cc2)cc1	27	19	41*	8	38*	9
COc1ccc(NC(=O)N2CCN(C3=CC4=NC(C)CN4C=N3)CC2)c(C)c1 (centres undefined)	-33	-196	-4	-4	2	0
COc1cccc(NC(=O)C(C)OC(=O)c2ccc(NS(=O)(=O)c3ccc(F)c(F)c3)cc2)c1 (centres undefined)	-52	-6	-38	1	12	6
O=C(NCc1ccc2c(c1)OCO2)c1nc(-c2ccccc2)n(-c2ccccc2)n1	18	2	55*	0	15	10
O=C(NCc1ccc(F)cc1)C(c1ccccc1)c1ccccc1	3	10	31*	1	3	-1
O=C(CC1Oc2ccccc2NC1=O)Nc1ccccc1Br (centres undefined)	59*	0	-16	-1	2	3
COc1cc2c(cc1OC)-c1c(c(C(=O)O)nn1-c1ccc(F)cc1)C2	0	11	10	5	6	7
CN1[C@@H](CCC(=O)N2CCN(c3ccccn3)CC2)CNC(=O)[C@@H]2[C@H]1CCN2C1CCCCC1	-55	39*	-2	8	0	-14
Cc1nc(SCC(=O)Nc2ccc3c(c2)OCO3)c2oc3ccccc3c2n1	7	20	-14	1	-4	1
COc1ccc(-c2cc(C(=O)NCc3cccnc3)[nH]n2)cc1S(=O)(=O)N1CCCC1	12	21	9	5	0	-6
COc1cc2c(cc1OC)-c1cc(-c3ccc(F)cc3)c(C#N)c(=N)n1CC2	-167	-14	i	-154	-5	-143
COCC(=O)N1CCCC1c1nc(N)ncc1-c1ccc(Cl)cc1 (centres undefined)	·	2	-19	-5	-9	-11
CCC(=O)N1CCC(COc2ccc(C(=O)N3CCOCC3)cc2)CC1	-1	1	-7	0	2	2
OC(CN1CCN(c2ccc(F)cc2)CC1)c1ccc2c(c1)CCN2 (centres undefined)	58*	18	61*	-2	2	0
CCCn1c(=O)n(CC(=O)c2ccc(Cl)cc2)c2c(C(N)=O)nc(-c3ccco3)nc21	38*	-10	-183	-4	-1	6
COC(=O)C(NC(=O)CCc1nnc2ccc(N3CCN(c4cccc(OC)c4)CC3)nn12)C(C)C (centres undefined)	7	34*	9	0	-2	1
O=C(Nc1ccc(Cl)cc1)c1noc2c1CCCC2	18	27	35*	1	0	0
Cc1ccc(OCC(=O)Nc2cc(NC(=O)c3ccco3)ccc2C)cc1C	60*	-26	66*	-2	1	-4
CCCCNC(=O)c1ccc(Nc2cc(C)nc3nc(-c4cccnc4)nn23)cc1	0	-1	47*	4	-1	4
SMILES	USP17 inh	USP8 inh	USP30 inh	UCHL1 block	USP10 block	USP7 inh
CNC(=O)c1c(Br)cnn1-c1ccc(C)cc1	39*	4	·	1	5	-1
O=c1[nH]c(N2CCc3ccccc3C2)nc2c1CCN(S(=O)(=O)c1ccccc1)CC2	13	-7	22	3	1	2
N#Cc1ccccc1Cn1c(=O)n(Cc2ccc(C(=O)NC3CCCC3)cc2)c(=O)c2ccccc21	16	13	33*	1	2	6
Cc1cc(N2CCCC2)n2nc(CN3CCN(CC(C)C)CC3)nc2n1	-18	-103	0	-3	0	0
CNC1CCc2cc(OC)c(OC)c(OC)c2-c2ccc(NCc3ccc4c(c3)OCO4)c(=O)cc21 (centres undefined)	-22	3	-50	-3	-3	-5
O=C(COC(=O)c1ccc(CN2CCCC2=O)cc1)c1ccc2c(c1)OCCO2	9	-22	-25	-3	-4	-6
Cc1c(C(=O)NCc2ccc3c(c2)OCO3)oc2ccc(S(=O)(=O)N3CCC4(CC3)OCCO4)cc12	0	-13	-8	0	-7	7
Cc1ccc(CN2CC[C@@H]3[C@H]2C(=O)NC[C@H](CCC(=O)N2CCN(c4ccccn4)CC2)N3C)cc1	-78	8	-32	0	-3	-5
COc1ccc(C(=O)Nc2ccccc2Cc2ccccc2)c(OC)c1OC	27	20	23	9	7	5
O=C(Nc1cccc(-c2nc3cnccc3o2)c1)c1ccccc1F	44*	-1	·	-4	2	-1
Cc1cc(C)nc(NC(=O)c2c(C)nc3sccn23)c1	31*	3	·	2	0	0
O=C(NCCCO)c1ccc2nc(-n3cccc3)sc2c1	-2	-24	-27	-4	-1	-6
FC(F)(F)c1cccc(Nc2nnc(-c3cccnc3)s2)c1	50*	-21	22	-2	1	1
COc1ccc(CC(=O)NC2CC(=O)N(c3ccc(F)cc3)C2)cc1OC (centres undefined)	-17	-87	-7	1	-5	-1
CCn1cc2c3c(cccc31)CN(C(=O)c1ccccc1F)CC2	-5	4	-51	-3	-12	-4
Clc1cc(Cl)cc(Nc2nc(CN3CCOCC3)nc3sc4c(c23)CCC4)c1	-8	-5	-75	-1	-5	-37
O=C(Nc1ccccc1F)NC1CCCc2ccccc21 (centres undefined)	3	11	40*	-2	6	4
